The values that follow come from PubChem BioAssay.

Assay [1] can be described thus: P. berghei load reduction in hepatocytes – cell-based, HepG2, luciferase luminescence, HepG2 viability, primary screen (AID 624349).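 Further: 100% = mean of DMSO negative control wells on the same plate.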 The note with it: P. berghei liver stage in HepG2, luciferase luminescence, concentration not given here; parasite load remaining: stronger effect = lower value; viability: measured here: HepG2 viability without parasites.
Assay [2] in a line: Wnt pathway potentiators raising nuclear beta-catenin – imaging, WNT3A-conditioned medium, mouse C2C12, NPC library, primary screen (AID 1117326; in the data active means nuclear beta-catenin stimulation mostly above about 4.2%, no sharp cut-off; inactive means mostly below about 10%). The note with it: stronger effect = higher value.
Assay [3] in a line: stimulators of insulin release from INS-1E, primary screen, cell-based, 5 mM glucose, NPC library (AID 1117329;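 active means compound raises insulin release from rat beta cells at 5 mM glucose, no numeric limit stated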). The settings on record: rat INS-1E insulin secretion, at 10 µM, stronger effect = higher value.
A short description of assay [4]: growth inhibition of GSK3B-pretreated HCT116 cells – cell-based, CellTiter-Glo, 0.2 to 20 µM (AID 1117336;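 active means compounds lowering colon cancer cell viability after pretreatment blocking the GSK3B kinase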). The note with it: HCT116 viability after GSK3B inhibitor, at 20 µM, stronger effect = higher value. A general note: In ATP-based viability assays light output follows the ATP content of the culture.
Assay [5] in a line: inhibition of endothelial tube formation, primary screen, imaging, VEGF stimulated, CD31 staining, tube area, NPC library (AID 1117340;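 active means compound that reduces growth-factor-driven endothelial tube area in a mixed cell culture, no cutoff stated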). The note with it: VEGF-stimulated ADSC/ECFC co-culture, at 10 µM, stronger effect = higher value.
Assay [6] is described as follows: GLP1 release stimulators, primary, NCI-H716, NPC library (AID 1117341;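 active means compound raises GLP1 secretion from the human gut endocrine cells, with no numeric limit stated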). The settings on record: NCI-H716 cells, at 10 µM, stronger effect = higher value.
Assay [7] can be described thus: HCT116 colon cancer cell growth inhibition, primary screen, CellTiter-Glo luminescence, NPC library (AID 1117342;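 active means compounds that lower survival of HCT116 colon cancer cells in the luminescence readout, no numeric limit stated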). The settings on record: at 20 µM (top of the series).
Assay [8] is described as follows: reduced SW480 viability measured with CellTiter-Glo, NPC library, primary (AID 1117343;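 active means compounds that lower viability of the colon cancer cells in the luminescence readout, with no numeric limit stated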). The note with it: CellTiter-Glo luminescence; at 20 µM (top of the series).
Assay [9] can be described thus: NPC library primary testing for decreased DLD-1 cell viability via CellTiter-Glo (AID 1117346;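 active means compounds that lower survival of DLD-1 colon cancer cells in the luminescence readout, no cutoff given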). The settings on record: DLD-1 viability, CellTiter-Glo luminescence; at 20 µM (top of the series).
For assay [10], the target named is 6-phosphogluconate dehydrogenase, decarboxylating (Homo sapiens) (UniProt P52209). Briefly: inhibition of human phosphogluconate dehydrogenase – biochemical, recombinant enzyme, NADPH absorbance, primary screen (AID 1159550;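 active means at least 20% inhibition of 6-phosphogluconate dehydrogenase activity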). The note with it: recombinant 6PGD, NADPH absorbance 341 nm; at 10 µM; stronger effect = higher value.
Chain of 6-phosphogluconate dehydrogenase, decarboxylating (Homo sapiens) (P52209 whole entry, looked up): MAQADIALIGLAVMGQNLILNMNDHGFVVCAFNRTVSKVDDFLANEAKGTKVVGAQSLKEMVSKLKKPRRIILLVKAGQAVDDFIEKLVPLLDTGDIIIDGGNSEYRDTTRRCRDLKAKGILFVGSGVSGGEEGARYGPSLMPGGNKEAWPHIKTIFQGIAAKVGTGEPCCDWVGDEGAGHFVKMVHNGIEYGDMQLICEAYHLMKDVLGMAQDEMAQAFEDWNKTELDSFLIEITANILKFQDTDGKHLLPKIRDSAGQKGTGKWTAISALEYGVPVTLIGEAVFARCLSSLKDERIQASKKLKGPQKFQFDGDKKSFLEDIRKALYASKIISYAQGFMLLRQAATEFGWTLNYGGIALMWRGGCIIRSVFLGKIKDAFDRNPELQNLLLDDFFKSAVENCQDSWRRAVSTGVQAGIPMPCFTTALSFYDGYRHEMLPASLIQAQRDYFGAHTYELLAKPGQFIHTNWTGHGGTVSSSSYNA
Assay [11] is described as follows: EMT-state selective cytotoxicity in co-culture – imaging, PC-3E GFP, TEM4-18 mCherry, primary screen (AID 1345086;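 active means compounds killing one labelled cell type while sparing the other, by normalised counts and ratio limits, not self-fluorescent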;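 on all read-outs here: cells exposed to compound for 72 h before imaging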;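 on red/green cell ratio (normalised): normalised mesenchymal count divided by normalised epithelial count so high means epithelial killing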). The note with it: PC-3E GFP / TEM4-18 mCherry co-culture, imaging cell counts, at 1 µM; for red/green cell ratio (normalised): actives lie on both sides.
Assay [12] deals with Aerobactin synthetase IucA (Klebsiella pneumoniae hvKP1). Briefly: IucA enzyme inhibition, primary screen, biochemical, Spectrum library (AID 1346200; call rule not given here;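 further: 100% = wells without compound and 0% = wells lacking enzyme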). The settings on record: malachite green pyrophosphate, A620, at 8 µM, stronger effect = lower value.
Assay [13] deals with NAD(+) hydrolase SARM1 (Homo sapiens) (UniProt Q6SZW1). Nature of the assay: blocking NAD cleavage by SARM1 SAM-TIR – cell lysate, NAD-Glo luminescence (AID 1508614;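 active means compound whose remaining NAD level is above about 45 nM, limit read from the data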). The settings on record: SAM-TIR HEK293T lysate NADase, at 1 µM, stronger effect = higher value.
Chain of NAD(+) hydrolase SARM1 (Homo sapiens) (Q6SZW1 whole entry, looked up): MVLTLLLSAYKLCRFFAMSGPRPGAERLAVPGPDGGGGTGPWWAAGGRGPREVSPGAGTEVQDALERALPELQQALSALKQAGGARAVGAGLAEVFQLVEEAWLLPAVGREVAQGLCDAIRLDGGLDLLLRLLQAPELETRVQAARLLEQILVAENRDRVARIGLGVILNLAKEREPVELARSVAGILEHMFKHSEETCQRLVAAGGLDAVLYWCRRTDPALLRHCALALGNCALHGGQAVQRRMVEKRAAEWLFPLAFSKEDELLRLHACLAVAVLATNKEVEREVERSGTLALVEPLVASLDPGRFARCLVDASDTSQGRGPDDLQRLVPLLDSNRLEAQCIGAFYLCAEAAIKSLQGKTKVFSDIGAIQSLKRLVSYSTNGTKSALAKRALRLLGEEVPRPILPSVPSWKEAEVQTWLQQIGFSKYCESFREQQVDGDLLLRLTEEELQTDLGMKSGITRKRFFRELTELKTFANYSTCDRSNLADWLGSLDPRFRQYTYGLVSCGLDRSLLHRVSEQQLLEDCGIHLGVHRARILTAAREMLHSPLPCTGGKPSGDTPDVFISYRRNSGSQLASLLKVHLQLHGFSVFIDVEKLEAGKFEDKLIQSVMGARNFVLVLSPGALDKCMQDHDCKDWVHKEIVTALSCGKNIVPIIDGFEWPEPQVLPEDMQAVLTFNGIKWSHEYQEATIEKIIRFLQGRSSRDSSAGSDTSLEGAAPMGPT
Assay [14] in a line: yeast 75Q aggregation reduction – 75Q-TubU reporter (AID 1593). The settings on record: Yeast 75Q polyglutamine aggregation reporter.
The nature of assay [15]: blockers of cytochrome c efflux from mitochondria – biochemical, purified mitochondria (AID 1603).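 Further: mouse liver mitochondria challenged with calcium chloride; signal normalized to the plate average as 100%.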 The settings on record: stronger effect = lower value.
A short description of assay [16]: polyglutamine aggregate formation blockers (AID 1604). The note with it: polyglutamine-induced protein aggregation inhibition assay; stronger effect = higher value; tested at 2.5 µM.
Assay [17] can be described thus: viability loss with induced miR-34 in A549 – imaging, A549 dox-inducible miR-34, nuclei and caspase counts, primary screen (AID 1347080;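 active means compounds whose cell count with miR-34 switched on is under 0.7 times the count with it off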). The note with it: A549 miR-34 inducible, Hoechst nuclei count, 48 h.
Assay [18] in a line: MELAS cybrid and Rieske KO viability enhancers – cell-based, MELAS cybrids, Rieske KO mouse fibroblasts, CellTiter-Glo, primary screen (AID 1508586;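 active means mean z-score across replicates of 1.96 or higher in either the MELAS or the Rieske mutant cell line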;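 further: z relative to plate mean and SD of compound and empty wells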). The note with it: low glucose.
For assay [19], the target named is Mitogen-activated protein kinase 7 (Homo sapiens) (UniProt Q13164). Nature of the assay: Gal4-ERK5 driven luciferase induction – cell-based, HTS, primary screen (AID 1508626;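 active means luciferase signal above three times the same-plate solvent-only control wells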;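 further: luciferase driven by Gal4-ERK5 fusion binding five Gal4 sites before minimal TATA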). The note with it: HeLa Gal4-ERK5 transactivation, 18 h, at 5 µM, stronger effect = higher value.
Chain of Mitogen-activated protein kinase 7 (Homo sapiens) (Q13164 whole entry, looked up, the tested form may be a part): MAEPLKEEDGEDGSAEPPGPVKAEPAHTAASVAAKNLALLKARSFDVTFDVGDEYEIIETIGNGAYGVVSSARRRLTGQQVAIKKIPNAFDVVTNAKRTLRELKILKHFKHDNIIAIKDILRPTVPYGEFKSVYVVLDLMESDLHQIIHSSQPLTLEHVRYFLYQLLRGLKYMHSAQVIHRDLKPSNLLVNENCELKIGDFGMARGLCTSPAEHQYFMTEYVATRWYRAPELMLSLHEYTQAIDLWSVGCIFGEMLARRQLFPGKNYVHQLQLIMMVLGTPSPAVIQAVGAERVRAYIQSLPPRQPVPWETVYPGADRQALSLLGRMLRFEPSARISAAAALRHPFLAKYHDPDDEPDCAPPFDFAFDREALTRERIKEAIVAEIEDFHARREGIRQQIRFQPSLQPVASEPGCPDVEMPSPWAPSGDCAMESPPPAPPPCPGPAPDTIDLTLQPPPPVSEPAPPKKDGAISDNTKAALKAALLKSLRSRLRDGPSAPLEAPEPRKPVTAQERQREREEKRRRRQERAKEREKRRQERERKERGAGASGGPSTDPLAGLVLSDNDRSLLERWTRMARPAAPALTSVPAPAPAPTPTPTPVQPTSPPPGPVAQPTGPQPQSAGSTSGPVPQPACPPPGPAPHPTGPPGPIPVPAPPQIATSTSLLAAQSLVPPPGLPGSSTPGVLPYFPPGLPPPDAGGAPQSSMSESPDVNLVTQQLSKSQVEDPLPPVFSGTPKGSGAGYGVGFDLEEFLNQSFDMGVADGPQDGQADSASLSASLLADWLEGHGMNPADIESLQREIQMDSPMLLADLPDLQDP
A short description of assay [20]: galactose survival enhancers in mitochondrial complex I cybrids – cell-based, galactose medium, ATP luminescence, primary screen (AID 1645843;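 active means z-score of at least 1.8 in each of two replicates, scored against plate mean and spread of sample wells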;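 further: positive z means more ATP and so rescue of galactose-driven cybrid death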). The note with it: complex I mutant cybrid cells, 72 h, stronger effect = higher value.
The mark [21] stands for this setting: measured here: epithelial PC-3E GFP cell survival.
Where [22] appears, read: measured here: mesenchymal TEM4-18 mCherry cell survival.
Setting [23] is: measured here: relative caspase fold change +Dox/-Dox.
Where [24] appears, read: measured here: total cells with miR-34 induction, stronger effect = lower value.
Setting [25] is: measured here: total cells without miR-34 induction.

Several values for one entry are separate records, joined by “and”; a condition that tells them apart may be missing. Equal values may be shown once. Activity calls are given as the source filed them. Unless noted, no stated cut-off is given here; in the data, active means parasite load remaining mostly below about 12% (no sharp cut-off); inactive means mostly above about 10%.

For orientation: viability means a read-out of living cells in per cent, often relative to untreated cells. As usually defined, the inhibition is the relative decrease from the control value, in per cent.

Take `CC(C)=CC1C(C(=O)OCc2cccc(Oc3ccccc3)c2)C1(C)C` (configuration not stated): the parasite load remaining in assay [1] was 123% (inactive). Also, the viability in [1] is 88.5%. Further, the nuclear beta-catenin stimulation in assay [2] (at 10 µM) was 1.3% (inactive); in assay [2] (stimulation, at 2 µM), 2.5%. Moreover, in assay [3], the insulin secretion stimulation is 2.9% (inactive). Also, in [4], the viability decrease was -21.3% (inactive). For the same compound, in [5], the tube area decrease was -14.2% (inactive). Besides, the GLP1 secretion stimulation in [6] is 1.7% (inactive). Besides, the inhibition of viability in assay [7] is 15.9% (inactive). Also, the viability decrease (inhibition) was 16.2% (inactive) in [8] and 31.4% (inactive) in assay [9]. Further, the inhibition in assay [10] was -5.61% (inactive). For the same compound, the red/green cell ratio (normalised) in assay [11] was 0.95 (inactive). In addition, the normalised cell number in assay [11] (setting [21]) is 1.25; in [11] (setting [22]), 1.19. For the same compound, the activity remaining in assay [12] is 99.1% (inactive). Moreover, the remaining NAD in assay [13] was 10 nM (inactive).
`COc1ccc(Cc2nccc3cc(OC)c(OC)cc23)cc1OC` had a score in [14] of 1.48. The cytochrome c release ratio in [15] came out at 1.07. In assay [16], this compound gave an inhibition of aggregation of 46.4%. For the same compound, the nuclear beta-catenin stimulation in [2] (at 10 µM) is 1.4% (inactive); in assay [2] (stimulation, at 2 µM), -0.3%. The insulin secretion stimulation in assay [3] was -2.5% (inactive). Besides, the viability decrease in assay [4] was 54.7% (active). Besides, in [5], the tube area decrease was 59.3% (active). In addition, the GLP1 secretion stimulation in assay [6] is 2.3% (inactive). Also, in assay [7], the inhibition of viability is 39.8% (inactive). In addition, the viability decrease (inhibition) is 112% (active) in assay [8] and 14.5% (inactive) in assay [9]. For the same compound, the inhibition in [10] is -8.16% (inactive). Besides, in assay [11], the red/green cell ratio (normalised) is 0.84 (inactive). Further, the normalised cell number in [11] (setting [21]) worked out at 1; in assay [11] (setting [22]), 0.83. In [12], the activity remaining was 114% (inactive). For the same compound, the fold change is 1.24 (inactive) and 0.81 (inactive) and 0.838 (inactive) in [17] (stronger effect = lower value); 0.505 and 1.57 and 3.09 in assay [17] (setting [23]). Moreover, the cell count was 7270 and 6810 and 7780 in assay [17] (setting [24]); 5860 and 8410 and 9280 in assay [17] (setting [25]). Besides, the z-score in [18] (MELAS cybrid survival, CellTiter-Glo 48 h, stronger effect = higher value) is 0.889 (inactive); in [18] (Rieske KO mouse fibroblast survival, CellTiter-Glo 72 h), 0.124; in assay [20], -1.28 (inactive). Further, in assay [13], the remaining NAD was 10 nM (inactive). For the same compound, in assay [19], the luciferase signal was 24 AU (inactive).
Consider `NCCc1cc(O)c(O)cc1O`, for which the score in assay [14] is 1.88. Besides, the cytochrome c release ratio in assay [15] turned out to be 0.92. The same compound yielded an inhibition of aggregation in [16] of 55.6%. In addition, the parasite load remaining in assay [1] was 70% (inactive) and 42.8% (inactive). The viability in assay [1] was 70% and 87.6%. For the same compound, the nuclear beta-catenin stimulation was 2.4% (inactive) in [2] (at 10 µM) and 2.4% in assay [2] (stimulation, at 2 µM). Further, the insulin secretion stimulation in assay [3] was 1.2% (inactive). In [4], the viability decrease is -22.3% (inactive). Further, the tube area decrease in [5] is 18.6% (inactive). Further, the GLP1 secretion stimulation in [6] is -8.1% (inactive). Also, the inhibition of viability in assay [7] is 15.3% (inactive). In addition, the viability decrease (inhibition) in [8] is 142% (active); in assay [9], 78.2% (active). Moreover, the inhibition in assay [10] was 13% (inactive). Further, in [11], the red/green cell ratio (normalised) is 1.14 (inactive). Also, the normalised cell number in assay [11] (setting [21]) came to 1.02; in assay [11] (setting [22]), 1.17. Besides, the activity remaining in assay [12] was 78.8% (inactive). The fold change in assay [17] (stronger effect = lower value) was 0.838 (inactive); in assay [17] (setting [23]), 0.786. Also, the cell count turned out to be 10500 in assay [17] (setting [24]) and 12600 in assay [17] (setting [25]). Moreover, the remaining NAD in assay [13] is 10 nM (inactive). In assay [19], the luciferase signal is 156 AU (inactive).
On to `C[C@H]1C(=O)O[C@@H]2CCN3CC=C(COC(=O)[C@](C)(O)[C@]1(C)O)[C@H]23`, for which the score in [14] worked out at 1.29. The cytochrome c release ratio in [15] was determined as 0.94. In addition, the inhibition of aggregation in assay [16] was 36.1%. Besides, in assay [1], the parasite load remaining was 96.1% (inactive) and 65.8% (inactive) and 70.5% (inactive). Moreover, the viability in [1] was 103% and 66% and 74.5%. Besides, the nuclear beta-catenin stimulation is -0.7% (inactive) in [2] (at 10 µM) and -0.6% in assay [2] (stimulation, at 2 µM). Also, the insulin secretion stimulation in assay [3] was -0.1% (inactive). Further, the viability decrease in [4] was -4.9% (inactive). For the same compound, the tube area decrease in assay [5] was 17.9% (inactive). In addition, in assay [6], the GLP1 secretion stimulation was -1.4% (inactive). The inhibition of viability in assay [7] was -6% (inactive). In addition, the viability decrease (inhibition) in assay [8] was -1.2% (inactive); in [9], -12.1% (inactive). The inhibition in assay [10] was 17% (inactive). Also, the red/green cell ratio (normalised) in assay [11] was 1.08 (inactive). Besides, the figures for the normalised cell number in [11] (setting [21]) and in assay [11] (setting [22]) were 0.97 and 1.05, respectively. Moreover, in assay [12], the activity remaining is 111% (inactive). The fold change is 0.8 (inactive) in assay [17] (stronger effect = lower value) and 1.54 in assay [17] (setting [23]). The cell count in assay [17] (setting [24]) turned out to be 8710; in [17] (setting [25]), 10900. In addition, the luciferase signal in assay [19] was 56 AU (inactive).
